Screening data: PubChem BioAssay, several laboratories
PTEN del growth = suppresses growth of cells with PTEN deletion; HCT116 PTEN-null viability, CellTiter-Glo, 60 h; active compounds read low; viability, % at 10 µM; 140,000 tested, 1.2% active;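 active means viability at or below a set limit, 4 SD under the median of all tested compounds, cut at about 3.7% in these data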;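 further: PTEN knockout HCT116 line with beta catenin targeted HCT116 as companion control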
Insulin prom inh = TRM-6 insulin promoter activity inhibition; 130,000 tested, 0.9% active; TRM-6 cells (human fetal islet line), insulin promoter-eGFP reporter, imaging; reporter expression induced with tamoxifen; AID 1273; inhibition, % at 2 µM;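 active means inhibition above the mean plus 3 SD, with well images judged a real hit on visual review, cut at about 60% in these data, passing the limit was not always enough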
p97 ATPase inh = inhibitors of human p97 ATPase; AID 1481; P55072; inhibition, % at 8 µM; 220,000 tested, 0.42% active; recombinant p97 ATPase, Kinase-Glo ATP luminescence, 3 h; in the data active means inhibition above about 15%;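 further: 0% = DMSO vehicle and 100% = wells lacking enzyme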
Target sequence (P55072 whole entry, looked up): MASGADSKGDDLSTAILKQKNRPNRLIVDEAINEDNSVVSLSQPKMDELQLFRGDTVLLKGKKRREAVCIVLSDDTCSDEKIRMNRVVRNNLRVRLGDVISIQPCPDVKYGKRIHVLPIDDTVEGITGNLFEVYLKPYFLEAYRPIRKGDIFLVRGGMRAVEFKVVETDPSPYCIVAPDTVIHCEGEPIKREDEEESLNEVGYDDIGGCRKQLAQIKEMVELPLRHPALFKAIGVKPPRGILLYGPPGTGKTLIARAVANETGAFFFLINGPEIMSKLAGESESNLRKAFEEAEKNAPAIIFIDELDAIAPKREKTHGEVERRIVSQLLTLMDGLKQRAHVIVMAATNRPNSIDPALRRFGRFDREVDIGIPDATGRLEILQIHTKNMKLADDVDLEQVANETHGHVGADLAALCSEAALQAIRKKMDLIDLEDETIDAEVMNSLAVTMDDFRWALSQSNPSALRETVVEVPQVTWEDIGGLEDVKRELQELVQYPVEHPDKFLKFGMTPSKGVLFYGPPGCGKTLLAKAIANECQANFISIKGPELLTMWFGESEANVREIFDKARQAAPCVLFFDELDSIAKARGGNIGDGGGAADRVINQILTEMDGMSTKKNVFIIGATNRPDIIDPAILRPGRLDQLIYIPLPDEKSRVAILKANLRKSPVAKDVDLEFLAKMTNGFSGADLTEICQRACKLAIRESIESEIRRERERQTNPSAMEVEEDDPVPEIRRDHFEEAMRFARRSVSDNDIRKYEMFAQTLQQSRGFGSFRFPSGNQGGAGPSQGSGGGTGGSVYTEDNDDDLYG
L major viab = inhibitors of Leishmania major promastigote growth; Leishmania major promastigotes, resazurin fluorescence viability; inhibition, % at 10 µM; 200,000 tested, 9% active; in the data active means inhibition above about 50%;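 further: promastigotes grown with compound for 44 hours at 28 °C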
bCat KO growth = beta-catenin-lacking colon tumor cell growth suppression. HCT116 beta-catenin knockout viability, CellTiter-Glo, 60 h; active compounds read low. viability, % at 10 µM. 140,000 tested, 1.5% active. AID 818;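 active means viability at or under a set limit, the compound median less 4 SD, cut at about 6% in these data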;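 further: 0% = Hyamine 1622 control at 20 µM and 100% = untreated cell control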
ROMK mod = modulates human ROMK potassium channel activity. Tet-inducible ROMK, thallium flux fluorescence; actives lie on both sides. AID 1918. B-score at 10 µM. P48048. 130,000 tested, 2% active;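 active means signal ratio slope over the read window, or its plate-corrected B-score, at least 3 SD from the plate mean, either direction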;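 further: B-score of the F/F0 ratio slope over 7 to 12 s after thallium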
* = called active by the depositor; i = inactive; . = not tested or not shown. The list is not random: actives were taken first. Their share in the collection is about 10%.

SMILES	PTEN del growth	Insulin prom inh	p97 ATPase inh	L major viab	bCat KO growth	ROMK mod
O=[N+]([O-])c1cc(F)c(N2CCCC2)cc1N1CCNCC1	.	-23.5	-0.2	25.9	.	-0.821
c1ccc2[nH]c(CCNC3CCCCC3)nc2c1	87.7	-2.9	4.7	9.1	90.0	.
C=CCN1C(=O)C2(C(C(=O)OCC)=C(N)Oc3ccccc32)c2c1c1ccccc1oc2=O (stereo not given)	90.4	-320.0	-1.7	6.1	87.2	.
O=C(C1CCC(=O)N1C1CCCC1)N1CCC2(CC1)OCCO2 (stereo not given)	94.5	20.0	-3.9	-5.0	100.9	.
COC(=O)CC1=C(C(=O)OC)C2(C(=O)Nc3c(C)cccc32)C(C#N)=C(N)O1 (stereo not given)	97.6	.	-2.6	2.1	93.5	.
Cc1ccccc1Cc1c(C)nc2nc(SCC(=O)N3CCC4(CC3)OCCO4)nn2c1C	86.8	-42.9	2.4	72.5*	90.4	0.229
COc1ccc(C(=O)N2CCOCC2)cc1S(=O)(=O)N1CCC(C)CC1	101.1	34.2	2.4	-3.9	96.1	.
O=C1NC(=O)C(CCc2ccncc2)(Cc2ccc(OCc3ccccc3)cc2)C(=O)N1	.	.	2.8	.	.	.
CN1CCN(CCOC2c3ccccc3CSc3ccc(Cl)cc32)CC1 (stereo not given)	15.2	-63.6	0.1	99.1*	12.3	.
CCCCN1CCC(O)(c2ccccc2)C(C(=O)c2ccccc2)C1 (stereo not given)	64.5	25.6	4.5	97.2*	31.8	.
CCOC(=O)c1ccc(N=Cc2c(O)n(-c3ccccc3F)c(=S)[nH]c2=O)cc1	97.5	2.7	8.2	61.2*	101.9	.
Fc1cccc(C2NCCc3[nH]cnc32)c1 (stereo not given)	93.0	6.2	-0.8	-3.3	85.4	.
Clc1ccc2c(c1)C(OC1CN3CCC1CC3)c1ccccc1CS2 (stereo not given)	11.9	0.0	8.3	100.2*	8.5	.
CN1CCN(c2ccc([N+](=O)[O-])c(N/N=C3\CN4CCC3CC4)c2)CC1	87.2	32.1	2.8	91.8*	77.7	.
COc1cccc(C(=O)C2CCCN(C3CCOCC3)C2)c1 (stereo not given)	.	45.0	3.0	88.2*	.	0.118
Nc1c(C(=O)NC2CCCC2)c2nc3ccccc3nc2n1CC1CCCO1 (stereo not given)	47.1	.	-3.1	50.7*	56.2	-1.14
O=c1cccc2n1CC1CC2CN(C(c2cccc(F)c2)c2sc3ncnn3c2O)C1 (stereo not given)	96.0	.	0.5	-5.6	104.7	.
O=C(O)CC1OCC=C2CN3CCC45c6ccccc6NC4C1C2CC35 (stereo not given)	.	.	2.9	.	.	.
O=C1NC(=O)C(CCc2ccccn2)(Cc2ccc3c(c2)OCO3)C(=O)N1CCc1ccccc1 (stereo not given)	97.4	i	-3.8	97.7*	93.6	.
CCOC(=O)C1(CCOc2ccccc2)CCN(C2Cc3ccccc3C2)CC1	.	.	5.1	88.3*	.	.
Cc1ccc(O)c(C(=O)c2cc(C(=O)NCCC(C)C)c(=O)n(CCC(C)C)c2)c1	.	5.0	-0.5	81.5*	.	0.0928
O=P(Nc1ccccc1)(Nc1ccccc1)Oc1cccc(Cl)c1	10.0	.	-3.3	24.9	28.9	0.167
N=c1c[n+](CC23CC4CC(CC(C4)C2)C3)[n-]o1	91.2	.	0.2	13.2	92.1	.
O=c1[nH]c(=O)n(Cc2ccco2)c(O)c1C=NC1CCN(Cc2ccccc2)CC1	.	.	-2.5	.	.	.
Nc1c(C(=O)OCC2CCCO2)c2nc3ccccc3nc2n1Cc1cccs1 (stereo not given)	62.7	27.6	-7.1	95.3*	68.5	.
SMILES	PTEN del growth	Insulin prom inh	p97 ATPase inh	L major viab	bCat KO growth	ROMK mod
Cc1cc(N2CCCCC2)ccc1C=C1C(=O)N(C)C(=S)N(C)C1=O	95.3	-2.6	0.7	99.5*	89.9	-0.155
CN1CCCC(C(=O)c2ccc(Cl)cc2)C1 (stereo not given)	.	.	2.0	44.5	.	0.579
CC(=O)N1CCC(N2CCCC(C(=O)c3cccc(Cl)c3)C2)CC1 (stereo not given)	.	17.1	7.1	92.2*	.	0.454
CN(C(=O)Oc1ccc(Cl)c2cccnc12)c1ccccc1	100.5	-66.7	1.6	53.5*	104.5	-0.796
O=C(c1ccc(-c2ccccc2)cc1)C1CCCN(Cc2ccn[nH]2)C1 (stereo not given)	.	-30.0	-8.7	98.5*	.	-1.03
O=C(C1CC(=O)N(C2CCCCCCC2)C1)N1CCC2(CC1)OCCO2 (stereo not given)	95.8	74.3*	-3.9	0.8	96.5	.
CC/C(=N\NC(=S)Nc1ccccc1)c1c(O)[nH]c(=O)[nH]c1=O	.	.	3.9	.	.	.
CN1CCN(c2ccc(S(=O)(=O)C(F)(F)F)cc2[N+](=O)[O-])CC1	99.5	.	2.6	51.0*	101.5	.
COc1ccc(C(=O)C2CCCN(C3CSCCSC3)C2)c(OC)c1 (stereo not given)	.	.	-2.5	20.9	.	-1.19
Cc1ccsc1C(=O)C1CCCN(Cc2ccn[nH]2)C1 (stereo not given)	.	.	1.0	6.2	.	-0.548
Cn1cccc1/C=C1\C(=O)NC(=O)N(Cc2ccco2)C1=O	.	.	6.4	2.6	.	0.491
Nc1nonc1OCCCCOc1nonc1N	.	.	1.1	0.6	.	0.421
COc1ccc(C(=O)C2CCCN(C3CSCCSC3)C2)c(C)c1 (stereo not given)	.	.	4.4	97.2*	.	.
Cn1c(O)c(/C=C2/C=CC=N2)c(=O)[nH]c1=O	.	.	3.7	.	.	.
COc1ccc(N/N=C/c2c(O)n(-c3cccc(C)c3)c(=O)[nH]c2=O)cc1	.	.	4.9	94.0*	.	-0.00126
CC(C)(C)c1ccc(C(=O)C2CCCN(Cc3ccon3)C2)cc1 (stereo not given)	.	.	1.5	80.1*	.	-0.245
O=c1[nH]c(=O)n(CCc2ccccc2)c(O)c1C=NC1CC1	.	.	8.0	.	.	-1.57
Nc1c(C(=O)NCC2CCCO2)c2nc3ccccc3nc2n1Cc1ccco1 (stereo not given)	.	.	7.9	.	.	.
Cc1c(N=Cc2c(O)n(CCc3ccc(F)cc3)c(=O)[nH]c2=O)c(=O)n(-c2ccccc2)n1C	92.7	-400.0	4.0	-0.7	101.0	2.28
COc1ccc(OC)c(N2C(=O)NC(=O)/C(=C/c3ccc([N+](=O)[O-])s3)C2=O)c1	.	.	-0.5	96.8*	.	-0.214
COc1cc2c(cc1OC)CN(c1ccc([N+](=O)[O-])c(C(F)(F)F)c1)CC2	63.4	14.8	-1.8	66.0*	56.4	.
CN1CCN(c2ccc([N+](=O)[O-])c3no[n+]([O-])c23)CC1	.	.	3.4	.	.	.
CCn1c(O)c(C=Nc2ccc(S(N)(=O)=O)cc2)c(=O)[nH]c1=S	106.4	-29.9	-3.2	56.4*	97.1	1.2
O=c1[nH]c(=S)n(CCC2=CCCCC2)c(O)c1C=NCCCn1ccnc1	95.2	-12.5	-3.0	-0.2	87.1	0.0533
C=Cn1ccnc1P(=S)(c1ccn(C)c1)c1nccn1C=C	94.5	-18.2	2.7	-5.2	110.8	.
